This passage reports composite z-score and z-score results from PubChem BioAssay.

Calls of active or inactive are those of the source. Unless noted, no rule for the calls is given here.

Assay [1] concerns XIP peptide (Xip251-270) binding. The experiment in a line: XIP fragment 251-270 binding compounds – biochemical, small-molecule microarray, fluorescence 635/667 nm, 0.1 µg/mL protein, primary screen (AID 1182). Conditions: fluorescent protein binding, 635 nm, higher = more signal, called active from +8 up or from −8 down.
The subject of assay [2] is XIP peptide (Xip251-270). The experiment in a line: compounds binding XIP fragment 251-270 – biochemical, small-molecule microarray, fluorescence 635/667 nm, 0.5 µg/mL protein, primary screen (AID 1183). The following applies: fluorescence 635 nm, higher = more signal.
The nature of assay [3]: blood-stage malaria parasite viability loss – strain 3D7, DAPI fluorescence, 100 nL, primary screen (AID 1184).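 Also: parasites grown inside human red blood cells in medium with human serum.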 The following applies: P. falciparum 3D7 growth, 3 d, higher = more signal.
Assay [4] has as its target Homeobox protein Hox-A13 (Mus musculus) (UniProt Q62424). The assay is described as follows: disruptors of Hoxa13 oligonucleotide interaction – biochemical, fluorescence polarization, labeled oligonucleotide, primary screen (AID 1185). The following applies: Hoxa13:DNA binding, 15 min, higher = more signal, called active from +8 up or from −8 down. A general note: In fluorescence polarisation assays a small probe gives low polarisation when free and higher when bound to something large.

A short description of assay [5]: blockers of DNA damage checkpoint Chk1 activation – imaging, HeLa, hydroxyurea, phospho-Chk1 antibody, percent positive cells, primary screen (AID 1186). The following applies: hydroxyurea-induced phospho-Chk1 immunofluorescence imaging, higher = more signal.
The nature of assay [6]: blockers of DNA damage checkpoint Chk1 activation – imaging, HeLa, hydroxyurea, phospho-Chk1 nuclear intensity, primary screen (AID 1187). Conditions: hydroxyurea-induced phospho-Chk1 immunofluorescence imaging, higher = more signal.

Homeobox protein Hox-A13 (Mus musculus), sequence (Q62424 whole entry, looked up): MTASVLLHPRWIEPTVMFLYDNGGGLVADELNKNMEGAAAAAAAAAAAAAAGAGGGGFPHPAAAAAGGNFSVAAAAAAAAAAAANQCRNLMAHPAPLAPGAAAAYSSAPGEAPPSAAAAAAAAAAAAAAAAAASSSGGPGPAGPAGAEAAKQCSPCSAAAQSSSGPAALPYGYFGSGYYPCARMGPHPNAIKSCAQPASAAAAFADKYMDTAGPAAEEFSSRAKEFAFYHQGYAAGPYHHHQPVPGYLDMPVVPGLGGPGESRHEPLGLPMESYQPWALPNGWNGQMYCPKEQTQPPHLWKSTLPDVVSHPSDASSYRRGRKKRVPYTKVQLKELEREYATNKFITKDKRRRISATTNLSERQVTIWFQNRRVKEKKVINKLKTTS

For the compound `Cc1c(NC(=O)/C(C#N)=C/C=C/c2ccccc2)c(=O)n(-c2ccccc2)n1C`, the composite z-score in assay [1] was -0.3 (inactive); in assay [2], 0.559. For the same compound, the z-score was -0.582 in assay [3], -1.5 (inactive) in assay [4], 0.062 (inactive) in assay [5] and 0.214 (inactive) in assay [6].
`CC(C)(C)OC(=O)CC[C@@]1(C(=O)NCC(O)CO)N=C(c2ccc(OCCCO)cc2)O[C@@H]1c1ccccc1` (stereo partly specified): the composite z-score was 0.826 (inactive) in assay [1] and 0.942 in assay [2]. Further, the z-score was 0.649 in assay [3], -4.48 (inactive) in assay [4], 0.184 (inactive) in assay [5] and -0.14 (inactive) in assay [6].
Take `COc1cc(NN2C(C(O)c3ccccc3)C=CC3C(=O)N(c4ccccc4)C(=O)C32)cc(OC)c1OC` (stereo unspecified): the composite z-score is 0.396 (inactive) in assay [1] and 0.774 in assay [2]. Moreover, the z-score in assay [3] was -0.634; in assay [4] it was -4.58 (inactive); in assay [5], 0.124 (inactive); in assay [6], -0.0995 (inactive).
`C=CCC(OC(C)=O)[C@@H]1[C@@H](N(Cc2cc3ccccc3o2)C(=O)c2ccc(C)cc2)c2cc(OCCCO)ccc2N1C(=O)c1ccc(-c2ccccc2)cc1` (stereo partly specified): the composite z-score in assay [1] is -0.28 (inactive); in assay [2], -0.294. In addition, the z-score is -2.58 in assay [3], -0.468 (inactive) in assay [4], -1.19 (inactive) in assay [5] and -1.05 (inactive) in assay [6].
For `[N-]=[N+]=NCc1ccccc1[C@H]1OC(c2ccc(OCCCO)cc2)=N[C@@]1(Cc1ccccc1)C(=O)NCC(O)CO` (stereo partly specified), the composite z-score in assay [1] was 0.701 (inactive); in assay [2], 0.306. For the same compound, the z-score in assay [3] was -2.48; in assay [4] it was -3.47 (inactive); in assay [5] it was 0.105 (inactive); in assay [6] it was 0.231 (inactive).
Turning to `COc1ccc(C#Cc2ccc3c(c2)[C@]2(C(=O)N3)[C@H](C(=O)N3CCc4cc(OC)c(OC)cc4C3)[C@H]3C(=O)O[C@H](c4ccccc4)[C@H](c4ccccc4)N3[C@@H]2c2ccc(OCCO)cc2)cc1`, the composite z-score in assay [1] is 0.53 (inactive); in assay [2], 0.598. For the same compound, the z-score in assay [3] was -1.36; in assay [4] it was -2.71 (inactive); in assay [5], -0.122 (inactive); in assay [6] it was 2.93 (inactive).
`COC(=O)[C@@]1(Cc2ccc(OC)cc2)[C@H]2c3cc(C(=O)N(C)C)n(CCSCCO)c3C[C@H]2CN1C(=O)c1ccccc1`: the composite z-score in assay [1] is 0.149 (inactive); in assay [2], 0.504. In addition, the z-score was -1.48 in assay [3], -5.09 (inactive) in assay [4], -0.02 (inactive) in assay [5] and 0.101 (inactive) in assay [6].
Take `C=C(/C(=C/C[C@@H](OC(=O)c1ccncc1)c1ccc(CO)o1)c1cc(C(=O)OC)ccc1OC)C(C)C`: the composite z-score in assay [1] is 0.18 (inactive); in assay [2], 0.813. For the same compound, the z-score in assay [3] is -1.01; in assay [4], -4.08 (inactive); in assay [5], -0.471 (inactive); in assay [6], 0.811 (inactive).
`COC(=O)[C@@]1(Cc2ccc(OC)cc2)[C@H]2c3cc(C(=O)N(C)C)n(Cc4ccc(OC)c(OC)c4)c3C[C@H]2CN1C(=O)c1ccccc1`: the figures for the composite z-score in assay [1] and in assay [2] were 0.811 (inactive) and 0.696, respectively. Also, the z-score in assay [3] was -1.47; in assay [4], -4.3 (inactive); in assay [5] it was -0.225 (inactive); in assay [6], 0.305 (inactive).
For `CC(C)(C)OC(=O)CC[C@@]1(C(=O)N2CCOCC2)N=C(c2ccc(OCCCO)cc2)O[C@@H]1c1ccccc1N=[N+]=[N-]`, the composite z-score in assay [1] was 0.14 (inactive); in assay [2] it was 0.84. In addition, the z-score in assay [3] was -1.97; in assay [4] it was -4.17 (inactive); in assay [5], -0.496 (inactive); in assay [6] it was -0.439 (inactive).
Consider `O=C1[C@H]2C=C(Br)[C@H](C[C@@H]2OCCOCCO)[C@@]12CO2`, for which the figures for the composite z-score in assay [1] and in assay [2] were -0.0844 (inactive) and 0.798, respectively. The z-score in assay [3] is -0.334; in assay [4] it was -0.559 (inactive); in assay [5], -0.051 (inactive); in assay [6] it was -0.0596 (inactive).
As for `O=S(=O)(NCCCO)c1ccc(Br)cc1`, the composite z-score in assay [1] is -0.2 (inactive); in assay [2] it was 0.0425. For the same compound, the z-score in assay [3] is 0.327; in assay [4] it was 0.533 (inactive); in assay [5], -0.868 (inactive); in assay [6], -0.953 (inactive).
In the case of `CCOC(=O)C[C@H]1[C@H](OC(=O)c2cc3ccccc3oc2=O)[C@@H](NC(=O)c2ccc3ccccc3c2)c2cc(OCCCO)ccc2N1C(=O)c1ccccc1`, the composite z-score in assay [1] is 0.126 (inactive); in assay [2], 0.218. Also, the z-score in assay [3] was -2.17; in assay [4], 0.287 (inactive); in assay [5], 0.371 (inactive); in assay [6] it was 0.632 (inactive).
As to `CC1CC/C=C\[C@H]2OC34C=CCN(c5ccc6ccccc6c5)C(=O)[C@H]3N(CCCCCO)C(=O)[C@@H]4C2C(=O)O1` (stereo partly specified), the figures for the composite z-score in assay [1] and in assay [2] were 1.37 (inactive) and -0.165, respectively. For the same compound, the z-score in assay [3] was -0.0643; in assay [4], -6.06 (inactive); in assay [5], 0.549 (inactive); in assay [6] it was -0.382 (inactive).
Take `CC(C)C[C@@H]1NC(=O)[C@@H]2C[C@H](C(=O)NCCCCN(C)C)[C@H](c3ccc(O)cc3)N2C1=O`: the composite z-score was -0.0862 (inactive) in assay [1] and 0.937 in assay [2]. For the same compound, the z-score is -0.06 in assay [3], -1.49 (inactive) in assay [4], 0.326 (inactive) in assay [5] and 0.219 (inactive) in assay [6].
As to `COc1ccccc1CN1C(=O)c2ccccc2[C@](Cc2ccccc2I)(C(=O)NC2CC2)[C@@H]1c1ccc(CO)cc1`, the composite z-score in assay [1] was -0.259 (inactive); in assay [2] it was 0.823. Further, the z-score was -2.22 in assay [3], -4.79 (inactive) in assay [4], -0.145 (inactive) in assay [5] and 0.548 (inactive) in assay [6].
With `O=C1OCC=C[C@H]2OC34C=CCN(c5ccc(Cl)cc5)C(=O)[C@H]3N(CCCO)C(=O)[C@@H]4[C@@H]12` (stereo partly specified), the composite z-score in assay [1] is 1.92 (inactive); in assay [2] it was -0.501. For the same compound, the z-score was -1.39 in assay [3], -2.31 (inactive) in assay [4], -0.0921 (inactive) in assay [5] and -0.389 (inactive) in assay [6].
On to `O=C1C2C=CC(C(O)c3ccccn3)N(Nc3ccccc3F)C2C(=O)N1c1ccccc1` (stereo unspecified), for which the composite z-score is -0.035 (inactive) in assay [1] and 0.796 in assay [2]. The z-score was -0.0664 in assay [3], -2.54 (inactive) in assay [4], -0.0045 (inactive) in assay [5] and -0.176 (inactive) in assay [6].
Take `C=CCC(OC(C)=O)[C@@H]1[C@@H](N(Cc2ccc(-c3cccc(C(F)(F)F)c3)o2)C(=O)c2ccc(C)cc2)c2cc(OCCCO)ccc2N1C(=O)c1ccc2ccccc2n1` (stereo partly specified): the composite z-score is -0.0348 (inactive) in assay [1] and -0.789 in assay [2]. The z-score is -0.537 in assay [3], -0.918 (inactive) in assay [4], -0.51 (inactive) in assay [5] and -0.703 (inactive) in assay [6].
`Oc1ccc2cc[n+](Cc3cccc(OC(F)(F)F)c3)cc2c1`: the composite z-score in assay [1] is 0.143 (inactive); in assay [2] it was 0.558. Besides, the z-score in assay [3] is 0.233; in assay [4] it was -3.08 (inactive); in assay [5], -0.208 (inactive); in assay [6] it was -0.16 (inactive).
Regarding `[N-]=[N+]=NCc1ccccc1C[C@]1(C(=O)N2CCOCC2)N=C(c2ccc(OCCCO)cc2)O[C@H]1c1ccccc1`, the composite z-score in assay [1] was 0.855 (inactive); in assay [2], 0.21. In addition, the z-score was -2.38 in assay [3], -6.01 (inactive) in assay [4], -0.638 (inactive) in assay [5] and -0.71 (inactive) in assay [6].
As for `COc1ccccc1CN1C(=O)c2ccccc2[C@](Cc2ccccc2I)(C(=O)NCc2ccccc2)[C@@H]1c1ccc(CO)cc1`, the composite z-score in assay [1] was -0.501 (inactive); in assay [2], 0.801. The z-score was -0.818 in assay [3], -2.8 (inactive) in assay [4], 0.234 (inactive) in assay [5] and 0.365 (inactive) in assay [6].
Take `C=C(C(=O)CC[C@@H](OC(=O)c1cccnc1)c1ccc(OCCO)cc1)C(C)C`: the composite z-score is 1.15 (inactive) in assay [1] and 0.611 in assay [2]. The z-score was -0.496 in assay [3], -3.94 (inactive) in assay [4], 1.38 (inactive) in assay [5] and 1.36 (inactive) in assay [6].
`C=C(CCCC)/C(=C/C[C@@H](OC(=O)c1ccncc1)c1ccc(CO)o1)c1cc(C(=O)OC)ccc1OC`: the values for the composite z-score in assay [1] and in assay [2] were 0.611 (inactive) and 0.83, respectively. In addition, the z-score in assay [3] was -0.519; in assay [4], -3.68 (inactive); in assay [5], -0.762 (inactive); in assay [6] it was -1.65 (inactive).
With `C=CC[C@]1(C(=O)O)N=C(c2ccc(OCCCO)cc2)O[C@H]1c1ccccc1CN=[N+]=[N-]`, the values for the composite z-score in assay [1] and in assay [2] were 1 (inactive) and -0.76, respectively. The z-score is 0.797 in assay [3], -5.35 (inactive) in assay [4], 0.341 (inactive) in assay [5] and -0.0268 (inactive) in assay [6].
Consider `CO[C@H]1O[C@H](CO)[C@@H](OC(=O)Nc2ccc3c(c2)OCO3)[C@H](OC(=O)Nc2ccc3c(c2)OCO3)[C@H]1OC(=O)Nc1ccc2c(c1)OCO2`, for which the composite z-score in assay [1] was 2.3 (inactive); in assay [2], 0.842. In addition, the z-score in assay [3] was -2.1; in assay [4], -4.78 (inactive); in assay [5], -0.134 (inactive); in assay [6], 0.245 (inactive).
